According to paper PMC4242493, “Sequence specificity incompletely defines the genome-wide occupancy of Myc”:

Molecular target: Myc;MaxL (Homo sapiens;Homo sapiens, UniProt P01106-1;P61244 1-439;1-160, |)
Assay: universal protein-binding microarray (PBM); PBS-based mixture, 10 nM His-tagged protein dimer, 2% milk, 200 ng/uL BSA, 50 ng/uL salmon testes DNA, 0.02% TX-100; detection with Alexa 488 anti-His antibody;; high values mean tight binding;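 note: fluorescence intensity normalized to that of the highest-ranked 8-mer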
Details: protein: recombinant;recombinant; tags: C-terminal His-tag (pET21a);C-terminal His-tag (pET21a); copies: 1;1; dsDNA, one strand shown

Myc;MaxL, sequence (P01106 16-454, chain 1 of 2): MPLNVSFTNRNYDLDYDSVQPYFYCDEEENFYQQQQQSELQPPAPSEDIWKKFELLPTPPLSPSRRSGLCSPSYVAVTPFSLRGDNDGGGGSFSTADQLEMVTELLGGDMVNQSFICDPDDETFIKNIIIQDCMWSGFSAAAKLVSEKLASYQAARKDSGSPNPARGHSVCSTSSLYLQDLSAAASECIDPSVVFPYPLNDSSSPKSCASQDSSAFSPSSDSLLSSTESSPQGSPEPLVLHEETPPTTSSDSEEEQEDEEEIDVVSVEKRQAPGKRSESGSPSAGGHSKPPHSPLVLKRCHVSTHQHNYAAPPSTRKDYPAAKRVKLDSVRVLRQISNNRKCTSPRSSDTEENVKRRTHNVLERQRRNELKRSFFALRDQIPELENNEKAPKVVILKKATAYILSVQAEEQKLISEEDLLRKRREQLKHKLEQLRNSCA
Myc;MaxL, sequence (P61244 whole entry, chain 2 of 2): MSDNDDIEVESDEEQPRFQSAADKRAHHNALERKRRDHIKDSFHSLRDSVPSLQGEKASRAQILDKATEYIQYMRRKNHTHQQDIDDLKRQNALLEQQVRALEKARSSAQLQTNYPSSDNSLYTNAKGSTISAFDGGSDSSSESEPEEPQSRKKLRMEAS

In order of falling binding signal:
1. CCACGTGC  0.978 normalized occupancy
2. CCACGTGG  0.959 normalized occupancy
3. AGCACGTG  0.947 normalized occupancy
4. CACGTGGC  0.927 normalized occupancy
5. ACACGTGG  0.895 normalized occupancy
6. ACCACGTG  0.875 normalized occupancy
7. ACACGTGT  0.833 normalized occupancy
8. CACGTGGA  0.81 normalized occupancy
9. CACGTGCG  0.798 normalized occupancy
10. AACACGTG  0.784 normalized occupancy
11. ACACGTGC  0.766 normalized occupancy
12. CACGTGTC  0.761 normalized occupancy
13. CACGTGGG  0.757 normalized occupancy
14. CACGTGCC  0.732 normalized occupancy
